In the supplement of paper PMC8253809:

The compounds below were run on HGGX39 (paediatric high-grade glioma line) (assay: growth inhibition (% activity, log2 RLU normalised to DMSO / staurosporine); higher = more growth inhibition). Details: 33 µM.
How it was run: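 The growth-inhibition value is the median over replicates. pHGG cell lines and H9-derived neural stem cells on Geltrex-coated 384-well plates received approved drugs by pin tool at a single final concentration of about 33 μM, in triplicate, for 7 days at 37 °C, 5% CO2. CellTiter-Glo luminescence was log2-transformed and normalised per plate to % activity between solvent and positive control wells.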

Structure (SMILES) | growth inhibition
O=C1OC(CN2CCOCC2)CN1/N=C/c1ccc([N+](=O)[O-])o1 (stereo unspecified) | -0.169%
NC[C@@H]1O[C@H](O[C@H]2[C@@H](O)[C@H](O[C@@H]3[C@@H](O)[C@H](N)C[C@H](N)[C@H]3O[C@H]3O[C@H](CN)[C@@H](O)[C@H](O)[C@H]3N)O[C@@H]2CO)[C@H](N)[C@@H](O)[C@@H]1O | 2.24%
C[C@@H]1CN(c2c(F)c(F)c3c(=O)c(C(=O)O)cn(C4CC4)c3c2F)C[C@H](C)N1 | 1.32%
NC[C@H]1O[C@H](O[C@H]2[C@H](O)[C@@H](O[C@H]3O[C@H](CO)[C@@H](O)[C@H](N)[C@H]3O)[C@H](N)C[C@@H]2N)[C@H](N)C[C@@H]1O | -1.03%
Cn1c(=O)c2c(ncn2CC(O)CO)n(C)c1=O (stereo unspecified) | 2.44%
C[C@@H](Oc1cc(-c2cnn(C3CCNCC3)c2)cnc1N)c1c(Cl)ccc(F)c1Cl | 16.1%
CCC(=O)NCC[C@@H]1CCc2ccc3c(c21)CCO3 | 1.29%
CO[C@H]1C[C@@H]2CC[C@@H](C)[C@@](O)(O2)C(=O)C(=O)N2CCCC[C@H]2C(=O)O[C@H]([C@H](C)C[C@@H]2CC[C@@H](OC(=O)C(C)(CO)CO)[C@H](OC)C2)CC(=O)[C@H](C)/C=C(\C)[C@@H](O)[C@@H](OC)C(=O)[C@H](C)C[C@H](C)/C=C/C=C/C=C/1C | 6.98%
CC1(C)S[C@@H]2[C@H](NC(=O)[C@H](NC(=O)N3CCNC3=O)c3ccccc3)C(=O)N2[C@H]1C(=O)O | 1.59%
NC[C@H](O)c1ccc(O)c(O)c1 | 3.45%
CC[C@H](C)C(=O)O[C@H]1CCC=C2C=C[C@H](C)[C@H](CC[C@@H]3C[C@@H](O)CC(=O)O3)[C@H]21 | 21.1%
